In PubChem BioAssay AID368 (University of Pittsburgh Molecular Library Screening Center, 2006):
Hit rate of the full screen: of about 65,000 compounds, about 85 (0.1%) were called active. Cut-off read from the data, not from the text of the source: active = inhibition above about 50%; inactive = the rest. Shown is part of a subset that was picked to be rich in actives.

These molecules were tested against M-phase inducer phosphatase 2 (Homo sapiens) (UniProt P30305) (assay: human Cdc25B tyrosine phosphatase blockers – biochemical, OMFP fluorescence, catalytic domain, primary screen (AID 368)). Settings: recombinant Cdc25B, OMFP fluorescence Ex485/Em525; stronger effect = higher value;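 compounds tested at 10 µM final in the well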.
Chain of M-phase inducer phosphatase 2 (Homo sapiens) (P30305 whole entry, looked up, the tested form may be a part): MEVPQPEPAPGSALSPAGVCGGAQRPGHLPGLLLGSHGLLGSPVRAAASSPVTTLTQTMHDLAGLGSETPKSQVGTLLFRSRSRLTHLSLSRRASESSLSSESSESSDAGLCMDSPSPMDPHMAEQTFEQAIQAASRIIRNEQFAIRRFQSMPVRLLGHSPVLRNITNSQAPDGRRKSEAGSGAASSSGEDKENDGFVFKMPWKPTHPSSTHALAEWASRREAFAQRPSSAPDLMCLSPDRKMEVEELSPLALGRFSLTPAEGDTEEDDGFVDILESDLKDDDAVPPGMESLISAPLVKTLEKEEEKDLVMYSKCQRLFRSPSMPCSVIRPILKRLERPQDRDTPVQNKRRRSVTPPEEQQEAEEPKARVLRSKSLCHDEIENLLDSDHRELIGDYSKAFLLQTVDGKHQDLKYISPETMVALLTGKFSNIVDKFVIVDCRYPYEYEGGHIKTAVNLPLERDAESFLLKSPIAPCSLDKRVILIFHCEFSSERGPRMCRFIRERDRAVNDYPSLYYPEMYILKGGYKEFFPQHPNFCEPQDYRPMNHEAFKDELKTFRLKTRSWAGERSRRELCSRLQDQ

inhibition, inactive:
CCCCSc1nnc(-c2ccc(C)cc2)o1 -7.53%, CCCN1CCN(CCCNC(=O)CN2C(=O)COc3ccccc32)CC1 -2.33%, CCOC(=O)CNC(=O)CN1C(=O)CCSc2ccccc21 -0.999%, Cc1occc1C(=O)Nc1cccc(Cn2cccn2)c1 -8.98%, C=CCNC(=O)C1CC=CCC1C(=O)O (stereo unspecified) -12.3%, COCCCN1C(=O)c2ccc(C(=O)Nc3ccc(OC)cc3OC)cc2C1=O -4.42%, COc1ccc(N2C(=O)CN=C2Nc2cccc(C)c2C)cc1OC -17.1%, CCn1cc(C(=O)NCC2COc3ccccc3O2)c2cc(OC)c(OC)cc2c1=O (stereo unspecified) -8.97%, CCOc1ccccc1N(CC(=O)NC1CCCCC1)C(=O)CCCC(=O)Nc1ccccn1 -10.5%, c1ccc2c(NCC3CCCO3)nc(-c3ccncc3)nc2c1 (stereo unspecified) 1.5%, Cc1ccc(C)c(N(CC(=O)NCc2ccco2)C(=O)CCC(=O)Nc2ccccn2)c1 0.139%, COc1ccc(-c2cc3n(n2)CCc2nc4ccccc4n2-3)cc1 -0.418%, COc1cc(OC)c(C(=O)Nc2ccc(N(C)C)cc2)cc1OC 4.05%, CCCc1cc(=O)oc2c(C)c(O)c(CN3CCCCC3)cc12 -7.47%, COc1cc(-c2nc(S(=O)(=O)c3ccc(Cl)cc3)c(N(C)C)o2)cc(OC)c1OC -3.74%, O=C(C1=C(O)C(=O)N(Cc2ccccc2)C1c1cccnc1)c1ccco1 (stereo unspecified) -7.28%, COc1ccc(N2CC(C)Cn3c2nc2c3c(=O)n(Cc3ccccc3F)c(=O)n2C)c(OC)c1 (stereo unspecified) 2.66%, Cc1csc(NC(=O)NC2(C(F)(F)F)Oc3ccccc3O2)n1 -7.31%, CS(=O)(=O)N(Cc1nc2sc3c(c2c(=O)[nH]1)CCCC3)C1CCCCC1 -20%, CCOC(=O)c1[nH]cnc1C(=O)NC1CCCCC1 -0.873%, Cn1c(=O)c2c(nc(SCC(=O)Nc3ccccc3N3CCCCC3)n2C)n(C)c1=O -12.6%
